Reference: PubChem BioAssay (NCATS)
Records with an inconclusive call do not appear. A call without a number means that no potency is given here. Some structures have more than one record in an assay (separate samples or runs), and their calls can disagree. Active and inactive are the calls of the source. Unless noted, calls come from the whole dose curve; as a rule, active = well fitted curve in the direction sought with a large enough effect; inconclusive = small, poorly fitted or top-dose-only effect, or another doubt; inactive = no such curve, though single readings can be large; an effect the other way counts as inactive or inconclusive.

Experiments:
[1] = qHTS assay to identify small molecule inhibitors of chordoma cells - UCH-1 (AID 1259355); note: nearly all actives have a fitted effect of over 55% in size
Method in brief: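 A 48hr growth-inhibition format: each drug tested at 15 concentrations together with added auranofin, camptothecin, doxorubicin, rubitecan and topotecan, with cell viability quantified as CellTiter-Glo luminescence.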

[2] = qHTS assay to identify small molecule inhibitors of chordoma cells - UCH-2 (AID 1259356); note: series mostly up to about 46 µM
[3] = P-glycoprotein substrates identified in KB-8-5-11 adenocarcinoma cell line, qHTS therapeutic library screen (AID 1346987); note: nearly all actives have a fitted effect of over 65% in size; note: potency is the fitted concentration of half-maximal effect
Method in brief: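 Luminescence from CellTiter-Glo, read 5 min after addition, quantified survival of KB-8-5-11 (P-gp-overexpressing) cells exposed to compounds for 72 h. AC50 was derived from concentration-response curves.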

[4] = NS1 protein of Zika virus - qHTS assay to identify small molecule inhibitors in human HEK 293 cells (AID 1347053); note: nearly all actives have a fitted effect of over 55% in size; note: potency is the fitted concentration of half-maximal effect
Method in brief: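 TR-FRET signal from two anti-ZIKV NS1 antibodies quantified NS1 in HEK 293 cells 24 h after MR766 infection at MOI = 0.5; compounds were added 1 h before virus. Uninfected cells and infected cells defined the NS1 normalization range.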

[5] = qHTS for Inhibitors of the Functional Ribonucleoprotein Complex (vRNP) of Lassa (LASV) Arenavirus: Viability assay - alamar blue signal for LASV Primary Screen (AID 1347083; calls by dose curve; tested in HEK293 reporter line; note: series mostly up to about 57 µM; nearly all actives have a fitted effect of over 80% in size)
[6] = qHTS for Inhibitors of the Functional Ribonucleoprotein Complex (vRNP) of Lymphocytic Choriomeningitis Arenaviruses (LCMV): Viability assay - alamar blue signal for LCMV Primary Screen (AID 1347085; calls by dose curve; tested in HEK293 reporter line; note: series mostly up to about 57 µM; nearly all actives have a fitted effect of over 80% in size)
[7] = Natriuretic polypeptide receptor (hNpr1) antagonism - Pilot counterscreen GloSensor control cell line (AID 1347045; calls by dose curve; note: series mostly up to about 38 µM)
Method in brief: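 Cells were first seeded and incubated overnight at 37C, then loaded with 2% GloSensor substrate for 2 h. Compounds were added for 30 min at room temperature, followed by a baseline read, 50 uM SNP and a final read after 20 min.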

[8] = molecular target: Atrial natriuretic peptide receptor 1 (Homo sapiens) (UniProt P16066); assay: Natriuretic polypeptide receptor (hNpr1) antagonism - Pilot screen (AID 1347049; calls by dose curve;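 note: HEK293 cells with hNpr1 and GloSensor cGMP luciferase stimulated by 0.1 nM hNppA; agonist-evoked cGMP luminescence read 20 min after hNppA addition; series mostly up to about 58 µM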)
Sequence of Atrial natriuretic peptide receptor 1 (Homo sapiens) (P16066 whole entry, looked up): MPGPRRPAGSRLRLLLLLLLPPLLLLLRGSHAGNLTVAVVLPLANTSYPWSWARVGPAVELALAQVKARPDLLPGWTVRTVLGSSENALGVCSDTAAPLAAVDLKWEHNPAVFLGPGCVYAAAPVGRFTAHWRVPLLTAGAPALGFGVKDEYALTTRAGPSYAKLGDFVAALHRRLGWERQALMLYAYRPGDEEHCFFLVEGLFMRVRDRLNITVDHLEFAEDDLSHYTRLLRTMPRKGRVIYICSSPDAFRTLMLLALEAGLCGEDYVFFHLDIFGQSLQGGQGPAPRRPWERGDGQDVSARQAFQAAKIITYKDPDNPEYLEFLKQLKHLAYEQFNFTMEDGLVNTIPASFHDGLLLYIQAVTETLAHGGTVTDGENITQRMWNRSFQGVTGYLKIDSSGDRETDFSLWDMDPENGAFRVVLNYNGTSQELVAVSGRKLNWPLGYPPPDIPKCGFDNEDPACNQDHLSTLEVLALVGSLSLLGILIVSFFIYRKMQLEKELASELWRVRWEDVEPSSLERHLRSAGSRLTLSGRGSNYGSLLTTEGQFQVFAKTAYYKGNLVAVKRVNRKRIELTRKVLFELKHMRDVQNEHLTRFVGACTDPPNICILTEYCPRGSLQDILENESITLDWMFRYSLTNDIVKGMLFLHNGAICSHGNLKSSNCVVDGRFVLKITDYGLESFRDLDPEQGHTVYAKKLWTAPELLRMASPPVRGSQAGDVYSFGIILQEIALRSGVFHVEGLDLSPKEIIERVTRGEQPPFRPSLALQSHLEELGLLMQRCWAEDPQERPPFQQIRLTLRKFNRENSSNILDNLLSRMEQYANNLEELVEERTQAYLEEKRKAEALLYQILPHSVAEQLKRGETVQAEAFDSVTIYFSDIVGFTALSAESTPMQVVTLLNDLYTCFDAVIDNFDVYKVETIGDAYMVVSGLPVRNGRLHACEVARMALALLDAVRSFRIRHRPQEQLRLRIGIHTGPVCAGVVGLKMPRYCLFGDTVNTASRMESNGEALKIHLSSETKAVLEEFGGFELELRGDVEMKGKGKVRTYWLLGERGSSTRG
Method in brief: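 Cells expressing receptor plus cGMP biosensor are seeded and incubated overnight at 37C, then loaded with GloSensor reagent (2% final) at room temperature for 2 h. Library compounds go on for 30 min. A pre-read precedes agonist (hNppA, 0.1 nM final) and a 20-min readout.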

[9] = molecular target: Atrial natriuretic peptide receptor 2 (Homo sapiens) (UniProt P20594); assay: Natriuretic polypeptide receptor (hNpr2) antagonism - Pilot subtype selectivity assay (AID 1347050; calls by dose curve)
Sequence of Atrial natriuretic peptide receptor 2 (Homo sapiens) (P20594 whole entry, looked up): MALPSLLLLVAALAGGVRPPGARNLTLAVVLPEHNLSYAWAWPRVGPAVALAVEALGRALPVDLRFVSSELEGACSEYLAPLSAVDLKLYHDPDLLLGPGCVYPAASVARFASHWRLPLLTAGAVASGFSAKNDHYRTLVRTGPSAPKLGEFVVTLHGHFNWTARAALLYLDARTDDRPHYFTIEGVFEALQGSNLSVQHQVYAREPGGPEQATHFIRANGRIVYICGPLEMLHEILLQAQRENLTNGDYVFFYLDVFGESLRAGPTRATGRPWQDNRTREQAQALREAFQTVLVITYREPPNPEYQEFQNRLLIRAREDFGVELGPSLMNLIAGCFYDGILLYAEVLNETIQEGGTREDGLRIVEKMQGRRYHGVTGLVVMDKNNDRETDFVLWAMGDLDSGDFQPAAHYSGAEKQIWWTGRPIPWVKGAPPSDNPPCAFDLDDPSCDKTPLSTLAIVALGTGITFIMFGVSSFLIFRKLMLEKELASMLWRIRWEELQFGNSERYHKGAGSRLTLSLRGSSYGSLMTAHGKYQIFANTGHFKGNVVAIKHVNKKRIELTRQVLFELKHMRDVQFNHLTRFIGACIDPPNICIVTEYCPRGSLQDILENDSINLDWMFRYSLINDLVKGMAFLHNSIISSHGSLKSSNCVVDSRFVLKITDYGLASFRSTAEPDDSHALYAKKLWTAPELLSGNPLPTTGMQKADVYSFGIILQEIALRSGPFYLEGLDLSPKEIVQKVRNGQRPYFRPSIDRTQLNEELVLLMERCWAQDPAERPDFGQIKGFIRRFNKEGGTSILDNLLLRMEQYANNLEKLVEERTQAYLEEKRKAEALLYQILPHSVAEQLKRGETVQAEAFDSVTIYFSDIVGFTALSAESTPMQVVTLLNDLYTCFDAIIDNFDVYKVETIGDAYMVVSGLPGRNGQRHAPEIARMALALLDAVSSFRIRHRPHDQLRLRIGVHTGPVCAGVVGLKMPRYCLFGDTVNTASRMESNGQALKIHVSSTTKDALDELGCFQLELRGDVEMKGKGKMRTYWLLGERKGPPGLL
Method in brief: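 Read-out: GloSensor luminescence (CCD imager), baseline vs post-stimulation. HEK293 cells expressing hNpr2; compounds pre-incubated 30-50 min at ambient temperature; hNppC 1 nM final, 20 min.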

[10] = molecular target: T1, Tyrosine-protein phosphatase non-receptor type substrate 1 (Homo sapiens) + Leukocyte surface antigen CD47 (Homo sapiens) (UniProt P78324+Q08722); assay: CD47-SIRPalpha protein protein interaction - LANCE assay qHTS validation (AID 1347057; active = well fitted curve in the direction sought with a large enough effect in the signal ratio, with a control signal flat, not every such curve was filed as active; the % refers to the signal ratio; note: series mostly up to about 38 µM)
T1 sequence (P78324 whole entry, looked up, the tested form may be a part): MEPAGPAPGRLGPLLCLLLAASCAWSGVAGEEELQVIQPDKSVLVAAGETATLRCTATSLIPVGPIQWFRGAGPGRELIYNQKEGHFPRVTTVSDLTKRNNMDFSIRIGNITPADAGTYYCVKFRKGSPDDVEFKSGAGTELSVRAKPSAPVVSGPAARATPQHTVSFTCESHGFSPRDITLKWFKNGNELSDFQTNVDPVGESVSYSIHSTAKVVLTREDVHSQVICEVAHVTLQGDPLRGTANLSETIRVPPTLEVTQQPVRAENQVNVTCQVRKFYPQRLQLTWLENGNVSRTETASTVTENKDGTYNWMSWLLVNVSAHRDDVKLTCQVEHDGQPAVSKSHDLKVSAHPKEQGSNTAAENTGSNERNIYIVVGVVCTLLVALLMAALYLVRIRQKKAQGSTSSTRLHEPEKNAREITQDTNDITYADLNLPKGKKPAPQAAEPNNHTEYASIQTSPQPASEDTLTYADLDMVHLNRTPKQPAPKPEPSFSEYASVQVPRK
T1 sequence (Q08722 whole entry, looked up, the tested form may be a part): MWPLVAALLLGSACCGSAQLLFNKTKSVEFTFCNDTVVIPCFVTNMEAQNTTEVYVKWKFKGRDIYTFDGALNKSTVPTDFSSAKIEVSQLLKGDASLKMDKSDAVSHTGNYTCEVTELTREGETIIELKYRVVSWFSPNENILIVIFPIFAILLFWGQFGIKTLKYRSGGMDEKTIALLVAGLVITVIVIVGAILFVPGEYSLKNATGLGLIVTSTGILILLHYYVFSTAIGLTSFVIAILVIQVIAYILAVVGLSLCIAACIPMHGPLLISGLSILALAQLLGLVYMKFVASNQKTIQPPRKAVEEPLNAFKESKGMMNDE
Method in brief: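 Inhibition of soluble CD47/SIRPalpha ectodomain association by titrated compounds, measured as 665/615 nm time-resolved FRET ratio after sequential 30 min room-temperature incubations.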

[11] = molecular target: T1, Tyrosine-protein phosphatase non-receptor type substrate 1 (Homo sapiens) + Leukocyte surface antigen CD47 (Homo sapiens); assay: CD47-SIRPalpha protein protein interaction - HTRF assay qHTS validation (AID 1347058; active = well fitted curve in the direction sought with a large enough effect in the signal ratio, not every such curve was filed as active; the % refers to the signal ratio; note: series mostly up to about 38 µM)
Method in brief: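 Soluble extracellular domains (6His-CD47, Avi-tag-biotinylated SIRPalpha) in PBS pH 7.4 with 0.05% IGEPAL CA-630. Compounds were preincubated 30 min at RT with CD47 and anti-His-Eu, then SIRPalpha and SAV-XL665 were added. TR-FRET 665/615 ratio.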

[12] = molecular target: Parathyroid hormone/parathyroid hormone-related peptide receptor (Homo sapiens) (UniProt Q03431); assay: qHTS for PTHR1 Agonists: Optimization Screen against the NCGC LOPAC library (AID 1347079);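 note: GloSensor cAMP luminescence in HEK-293 GP2 cells expressing human PTHR1 with IBMX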
Sequence of Parathyroid hormone/parathyroid hormone-related peptide receptor (Homo sapiens) (Q03431 whole entry, looked up): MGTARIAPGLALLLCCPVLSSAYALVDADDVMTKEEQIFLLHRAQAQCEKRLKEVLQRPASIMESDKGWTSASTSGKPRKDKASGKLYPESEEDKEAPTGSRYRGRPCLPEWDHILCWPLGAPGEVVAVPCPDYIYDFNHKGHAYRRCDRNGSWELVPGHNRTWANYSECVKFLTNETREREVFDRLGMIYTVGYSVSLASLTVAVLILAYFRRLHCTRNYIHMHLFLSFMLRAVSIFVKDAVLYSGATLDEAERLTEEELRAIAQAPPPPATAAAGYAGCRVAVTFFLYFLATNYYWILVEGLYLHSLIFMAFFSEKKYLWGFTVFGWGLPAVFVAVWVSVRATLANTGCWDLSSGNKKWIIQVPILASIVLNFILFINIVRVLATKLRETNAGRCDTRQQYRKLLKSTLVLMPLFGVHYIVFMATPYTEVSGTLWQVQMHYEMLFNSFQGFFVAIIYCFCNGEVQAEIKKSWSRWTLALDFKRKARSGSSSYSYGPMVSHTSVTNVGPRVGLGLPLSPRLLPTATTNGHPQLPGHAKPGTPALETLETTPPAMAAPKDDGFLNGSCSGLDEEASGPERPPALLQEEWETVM
Method in brief: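 HEK-293 GP2 cells, PTHR1 + GloSensor cAMP; 3000 cells/well, o/n. Luciferin + IBMX 0.5mM each (stock), 1 hr 37C. Cpd titration, 1 hr 37C. Lum after 15 min RT. Ctrl M-PTH(1-15) top 10uM.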

[13] = qHTS for Inhibitors of the Functional Ribonucleoprotein Complex (vRNP) of Lassa (LASV) Arenavirus: LASV Primary Screen - GLuc reporter signal (AID 1347082; calls by dose curve; tested in HEK293 reporter line; note: series mostly up to about 57 µM; nearly all actives have a fitted effect of over 60% in size)
[14] = molecular target: Nucleoprotein (Lymphocytic choriomeningitis virus (strain Armstrong)) (UniProt P09992); assay: qHTS for Inhibitors of the Functional Ribonucleoprotein Complex (vRNP) of Lymphocytic Choriomeningitis Arenaviruses (LCMV): LCMV Primary Screen - GLuc reporter signal (AID 1347086; calls by dose curve; note: series mostly up to about 57 µM; nearly all actives have a fitted effect of over 70% in size)
Sequence of Nucleoprotein (Lymphocytic choriomeningitis virus (strain Armstrong)) (P09992 whole entry, looked up): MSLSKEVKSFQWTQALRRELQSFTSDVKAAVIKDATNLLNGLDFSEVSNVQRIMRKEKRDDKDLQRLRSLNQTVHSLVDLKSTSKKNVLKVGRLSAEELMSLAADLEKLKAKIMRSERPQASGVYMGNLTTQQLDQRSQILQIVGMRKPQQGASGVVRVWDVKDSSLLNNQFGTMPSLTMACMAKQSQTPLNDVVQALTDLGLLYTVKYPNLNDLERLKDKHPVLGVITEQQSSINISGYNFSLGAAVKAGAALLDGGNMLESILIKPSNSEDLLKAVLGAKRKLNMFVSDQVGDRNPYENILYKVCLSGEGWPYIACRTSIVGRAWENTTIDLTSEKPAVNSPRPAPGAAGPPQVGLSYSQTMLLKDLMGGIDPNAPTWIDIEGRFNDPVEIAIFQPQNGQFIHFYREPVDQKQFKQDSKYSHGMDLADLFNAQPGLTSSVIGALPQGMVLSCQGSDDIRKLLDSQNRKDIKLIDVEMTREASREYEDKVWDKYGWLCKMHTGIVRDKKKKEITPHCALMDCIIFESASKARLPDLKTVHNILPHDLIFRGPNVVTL

[15] = P-glycoprotein substrates identified in KB-3-1 adenocarcinoma cell line, qHTS therapeutic library screen (AID 1346986); note: nearly all actives have a fitted effect of over 60% in size
Method in brief: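 72 h cell-killing screen, 500 cells/well, CellTiter-Glo luminescence. Paired lines KB-3-1/KB-8-5-11; P-gp dependence checked by tariquidar co-treatment and HEK-293 MDR-19 versus empty-vector cells.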

| Compound | Potency [1] | Potency [2] | Potency [3] | Potency [4] | Potency [5] | Potency [6] | Potency [7] | Potency [8] | Potency [9] | outcome [10] | outcome [11] | outcome [12] | Potency [13] | Potency [14] | Potency [15] |
| --- | --- | --- | --- | --- | --- | --- | --- | --- | --- | --- | --- | --- | --- | --- | --- |
| COc1ccc(Cc2nccc3cc(OC)c(OC)cc23)cc1OC | inactive | inactive | 880 nM (active) and inactive | inactive | inactive | inactive | – | – | – | – | – | – | – | – | – |
| NCC(CC(=O)O)c1ccc(Cl)cc1 (configuration not stated) | inactive | inactive | inactive | inactive | inactive | inactive | inactive | inactive | inactive | inactive | inactive | inactive | inactive | inactive | – |
| CCC(C(N)=O)N1CCCC1=O (configuration not stated) | inactive | inactive | inactive | inactive | inactive | inactive | – | – | – | – | – | – | inactive | inactive | – |
| COc1ccc(C(CN(C)C)C2(O)CCCCC2)cc1 (configuration not stated) | inactive | inactive | inactive | inactive | inactive | inactive | – | inactive | – | – | – | inactive | inactive | inactive | – |
| CC(C)(C)NCC(O)c1cc(Cl)c(N)c(Cl)c1 (configuration not stated) | inactive | inactive | inactive | inactive | inactive | inactive | – | – | – | – | – | – | inactive | inactive | – |
| N[C@@H](Cc1ccc(Oc2cc(I)c(O)c(I)c2)c(I)c1)C(=O)O | inactive | inactive | inactive | inactive | inactive | inactive | – | – | – | – | – | – | inactive | inactive | – |
| CC[C@@H](CO)NC(=O)[C@@H]1C=C2c3cccc4[nH]cc(c34)C[C@H]2N(C)C1 | inactive | inactive | – | inactive | inactive | inactive | – | inactive | inactive | – | – | inactive | inactive | inactive | – |
| CC[N+]1(C)CCCC(OC(=O)C(O)(c2ccccc2)c2ccccc2)C1 (configuration not stated) | inactive | inactive | inactive | inactive | inactive | inactive | – | – | – | – | – | – | inactive | inactive | – |
| O=P1(NCCCl)OCCCN1CCCl (configuration not stated) | inactive | inactive | 10.5 µM (active) | inactive | inactive | inactive | – | – | – | – | – | – | inactive | inactive | – |
| CCC(COC(=O)c1cc(OC)c(OC)c(OC)c1)(c1ccccc1)N(C)C (configuration not stated) | inactive | inactive | – | inactive | inactive | inactive | – | – | – | – | – | – | inactive | inactive | – |
| OCCOc1ccccc1 | inactive | inactive | inactive | inactive | inactive | inactive | – | – | – | – | – | – | inactive | inactive | – |
| CCC1(C2=NCCN2)Cc2ccccc2O1 (configuration not stated) | inactive | inactive | inactive | inactive | inactive | inactive | inactive | inactive | inactive | inactive | inactive | inactive | inactive | inactive | – |
| NN=C(N)N | inactive | inactive | inactive | inactive | inactive | inactive | inactive | inactive | inactive | inactive | inactive | inactive | inactive | inactive | – |
| CC(=O)[C@H]1CC[C@H]2[C@@H]3CC[C@H]4C[C@H](O)CC[C@]4(C)[C@H]3C(=O)C[C@]12C | inactive | inactive | – | inactive | inactive | inactive | inactive | inactive | inactive | inactive | inactive | inactive | inactive | inactive | – |
| FC(F)(F)c1cccc(C2=CCN(CCc3ccc4ccccc4c3)CC2)c1 | inactive | inactive | inactive | inactive | inactive | inactive | – | – | – | – | – | – | inactive | inactive | – |
| CCCC(C)(COC(N)=O)COC(=O)NC(C)C (configuration not stated) | inactive | inactive | inactive | inactive | inactive | inactive | inactive | inactive | inactive | – | – | inactive | inactive | inactive | inactive |
| N[C@@H]1C[C@H]1c1ccccc1 | inactive | inactive | inactive | inactive | inactive | inactive | – | – | – | – | – | – | inactive | inactive | – |
| C[C@]12C/C(=C/O)C(=O)C[C@@H]1CC[C@@H]1[C@@H]2CC[C@@]2(C)[C@H]1CC[C@]2(C)O | inactive | inactive | inactive | inactive | inactive | inactive | – | – | – | – | – | – | inactive | inactive | – |
| C#CCN(C)[C@H](C)Cc1ccccc1 | inactive | inactive | inactive | inactive | inactive | inactive | – | – | – | – | – | – | inactive | inactive | – |
| Oc1cccc2cccnc12 | inactive | inactive | inactive | 14.1 µM (active) and inactive | inactive | inactive | – | – | – | – | – | – | inactive | inactive | – |
| Clc1cccc(N2CCNCC2)c1 | inactive | inactive | inactive | inactive | inactive | inactive | – | – | – | – | – | – | inactive | inactive | – |
| CNCC(O)c1ccc(O)cc1 (configuration not stated) | inactive | – | inactive | inactive | inactive | inactive | inactive | inactive | inactive | inactive | inactive | inactive | inactive | inactive | inactive |
| C=C1CC[C@@]2(O)[C@H]3Cc4ccc(O)c5c4[C@@]2(CCN3CC2CC2)[C@H]1O5 | inactive | – | inactive | – | inactive | inactive | – | – | – | – | – | – | inactive | inactive | – |
